# From ChEMBL document CHEMBL3433997, “St. Jude Leishmania screening dataset” (2016)
# Key:
# Format in all cases: functional
# [1] = target: Solute carrier family 2, facilitated glucose transporter member 1 (Homo sapiens) (UniProt P11166); experiment: ST_JUDE_LEISH: Cytotoxicity at 2uM final concentration against transgenic Leishmania Mexicana promastigotes LmGLUT1 that are glucose transport deficient and complemented with the human glucose transporter GLUT1. Activity is measured by DNA content using SYBR green in vitro
# Solute carrier family 2, facilitated glucose transporter member 1 (Homo sapiens), sequence (P11166 whole entry): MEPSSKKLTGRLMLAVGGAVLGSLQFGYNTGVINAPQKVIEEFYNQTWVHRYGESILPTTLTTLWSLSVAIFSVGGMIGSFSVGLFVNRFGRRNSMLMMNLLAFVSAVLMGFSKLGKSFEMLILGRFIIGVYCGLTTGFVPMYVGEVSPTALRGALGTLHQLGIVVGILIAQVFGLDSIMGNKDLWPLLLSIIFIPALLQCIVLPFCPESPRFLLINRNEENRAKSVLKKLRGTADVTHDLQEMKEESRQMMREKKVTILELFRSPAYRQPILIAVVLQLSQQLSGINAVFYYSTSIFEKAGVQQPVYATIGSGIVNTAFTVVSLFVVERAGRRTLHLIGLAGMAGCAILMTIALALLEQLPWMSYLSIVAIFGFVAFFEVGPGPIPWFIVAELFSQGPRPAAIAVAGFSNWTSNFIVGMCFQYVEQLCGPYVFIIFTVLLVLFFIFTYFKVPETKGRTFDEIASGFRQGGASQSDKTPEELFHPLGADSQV
# [2] = target: Hexose transporter 1 (Plasmodium falciparum) (UniProt O97467); experiment: ST_JUDE_LEISH: Cytotoxicity at 2uM final concentration against transgenic Leishmania Mexicana promastigotes LmPfHT that are glucose transport deficient and complemented with the Plasmodium falciparum hexose transporter. Activity is measured by DNA content using SYBR green in vitro
# [3] = target: Glucose transporter (Leishmania mexicana) (UniProt O61059); experiment: ST_JUDE_LEISH: Cytotoxicity at 2uM final concentration against transgenic Leishmania Mexicana promastigotes LmGT2 that are glucose transport deficient and complemented with the L. Mexicana glucose transporter 2. Activity is measured by DNA content using SYBR green in vitro
SMILES,inhibition [1],inhibition [2],inhibition [3]
COc1ccc2nccc([C@@H](O)CN3CCC(NC/C=C/c4cccnc4)CC3)c2c1,1.71%,2.98%,2.59%
Cc1nc2nc(N)nc(N)c2c(C)c1Cc1ccccc1Cl,9.22%,12.6%,7.89%
O=C(NC1CC1)c1ccc(N2CCN(Cc3ccc(Cl)cc3)CC2)nc1,0.06%,-0.23%,-0.4%
O=C(Nc1cc(C(F)(F)F)cc(C(F)(F)F)c1)c1cc(C(F)(F)F)cc(C(F)(F)F)c1,0.3%,-0.43%,1.06%
CCN1CCN(c2cc(C)c3cc(NC(=O)C=Cc4cccc(OC)c4OC)ccc3n2)CC1,5.91%,11.3%,1.27%
O=C(Nc1ccccc1O)c1ccc(S(=O)(=O)c2ccc(Cl)cc2)cc1,5.52%,4.67%,6.69%
FC(F)(F)c1ccc2[nH]c(-c3ccc(-c4ccc(CNCc5ccccc5)cc4)cc3)nc2c1,8.83%,6.65%,6.47%
CSc1ccc2nccc(Nc3ccc(Oc4ccccc4)cc3)c2c1,5.73%,6.24%,1.56%
COc1ccc(-c2nonc2NC(=O)c2ccc(C(C)(C)C)cc2)cc1OC,-0.32%,0.21%,-0.16%
NS(=O)(=O)NCCCN1CCN(c2ccccc2)CC1,1.95%,1.37%,1.5%
O=C(Nc1cccc(CN2CCCN(Cc3ncc[nH]3)CC2)c1)c1cc2ccccc2s1,3.43%,5.48%,3.3%
O=C(Cn1c(CCc2cccc(F)c2F)cc(=O)c2ccccc21)N(Cc1ccc(-c2ccc(C(F)(F)F)cc2)cc1)C1CCN(CCO)CC1,4.1%,3.74%,4.47%
CCN1CCN(Cc2ccc3nc(-c4cc(C)n(Cc5cc(Cl)ccc5OCc5ccccc5)n4)[nH]c3c2)CC1,3.5%,3.38%,-0.3%
Cc1ccccc1CCNC(=O)c1cnc(N2CCN(c3ccncc3)CC2)c(Cl)c1,79%,81.9%,84.2%
COC(=O)c1ccc(NC(=O)Nc2cccc(CCNCc3ccccc3)c2)cc1,-0.06%,-0.8%,-1.41%
CS(=O)(=O)NCCCNCc1cccc(-c2cccc(-c3nc4cc(C(F)(F)F)ccc4[nH]3)c2)c1,-0.01%,-4.31%,-1.5%
